Results filed as inconclusive are left out. Active and inactive are the calls of the source. The call rests on the fitted dose curve; in most records, active means well fitted cell-killing curve with a large enough effect; inconclusive means small, poorly fitted or top-dose-only effect, or effect the other way; inactive means no such curve, though single readings can be large or run the other way.
Test: Quantitative High-Throughput drug screen in 47 multiple myeloma cell lines against the NCATS MIPE library collection: Karpas25_ECACC cell viability assay (AID 1918968; further: nearly all actives have a fitted effect of over 35% in size)
Details: Karpas25 myeloma viability, CellTiter-Glo ATP, 48 h; series mostly up to 45.8 µM; viability (% of control): at the top concentration
Excerpt: PI: Beverly A. Mock Ph.D.
Laboratory of Cancer Biology and Genetics,
Center for Cancer Research, National Cancer Institute,
National Institute of Health, Bethesda, Maryland
Drug resistance and disease progression are common in multiple myeloma (MM) patients, underscoring the need for new therapeutic combinations. […] We hypothesized that effective combinations would reduce MYC expression and enhance p16 activity. […] These preclinical data identify potentially useful drug combinations for evaluation in drug-resistant MM and reveal potential mechanisms of combined drug sensitivity.
Described herein is the primary MIPE qHTS used to cherrypick compounds. Validated compounds were then further tested for potential synergistic activiy.
[1] Peat TJ, Gaikwad SM, Dubois W, Gyabaah-Kessie N, Zhang S, Gorjifard S, Phyo Z, Andres M, Hughitt VK, Simpson RM, Miller MA, Girvin AT, Taylor A, Williams D, D'Antonio N, Zhang Y, Rajagopalan A, Flietner E, Wilson K, Zhang X, Shinn P, Klumpp-Thomas C, McKnight C, Itkin Z, Chen L, Kazandijian D, Zhang J, Michalowski AM, Simmons JK, Keats J, Thomas CJ, Mock BA. Drug combinations identified by high-throughput screening promote cell cycle transition and upregulate Smad pathways in myeloma. Cancer Lett. 2023 Aug 1;568:216284. doi: 10.1016/j.canlet.2023.216284. Epub 2023 Jun 24. PMID: 37356470; PMCID: PMC10408729.
SEQUENCE No. (e.g., 1, 2, 3, etc.); […] (e.g., Cells, Incubation, Reagent, etc.); VALUE and DESCRIPTION.
1; Cells; 5 uL; white, solid bottom 1536-well Greiner assay plate.
2; Compounds; 23 nL; Kalypsis pin tool (Wako USA) equipped with a 1536-well pin head to transfer to the assay plates.
3; Incubation; 48 hours; 37C incubation.
4; Reagent;5uL; CellTiter Glo (Promega).
5; Detector; 425V; Luminescence; Viewlux PerkinElmer.
NOTES (numbers refer to Sequence numbers above)
1. The cell-based screening methods employed in this study were like those previously published. Briefly, the corresponding myeloma cell lines were screened in 1,536-well plates with 500 cells, 5-uL per well for inhibition of cell viability (assessed by measuring ATP levels with CellTiterGlo).
2. NCATS MIPE 4.0 library of approved and investigational drugs were added using the Kalypsis pin tool. Wells treated with DMSO only for 100% viability and media only wells for 0% viability were used as controls.
3. The assay plates were covered and incubated for 48 hours in a 37C, 5% CO2 incubator with controlled humidity.
4. After 48 hours, CellTilter-GloTM luminescent substrate mix (Promega) reagent was added to the assay plate and plates we incubated for 5 min at room temperature.
5. Signal was measured as median relative luminescence units on a ViewLux (PerkinElmer) multiplate reader.
[1] Heske CM, Davis MI, Baumgart JT, Wilson K, Gormally MV, Chen L, Zhang X, Ceribelli M, Duveau DY, Guha R, Ferrer M, Arnaldez FI, Ji J, Tran HL, Zhang Y, Mendoza A, Helman LJ, Thomas CJ. Matrix Screen Identifies Synergistic Combination of PARP Inhibitors and Nicotinamide Phosphoribosyltransferase (NAMPT) Inhibitors in Ewing Sarcoma. Clin Cancer Res. 2017 Dec 1;23(23):7301-7311. doi: 10.1158/1078-0432.CCR-17-1121. Epub 2017 Sep 12. PMID: 28899971; PMCID: PMC6636827.
Potency means the concentration at half of the fitted maximal effect.

SMILES | Potency | viability (% of control)
CO[C@H]1C[C@@H]2CC[C@@H](C)[C@@](O)(O2)C(=O)C(=O)N2CCCC[C@@H]2C(=O)O[C@H]([C@H](C)C[C@@H]2CC[C@H](OP(C)(C)=O)[C@H](OC)C2)CC(=O)[C@H](C)C=C(C)[C@@H](O)[C@@H](OC)C(=O)[C@H](C)C[C@H](C)C=CC=CC=C1C | 20.9 µM (active) | 
CC(C)=CC[C@@H](O)C1=CC(=O)c2c(O)ccc(O)c2C1=O | 5.26 µM (active) | 
O=C(NCc1ccccc1)c1csc(Nc2ccncn2)n1 | 10.5 µM (active) | 
COc1cc2ncnc(Nc3ccc(F)c(Cl)c3)c2cc1OCCCN1CCOCC1 | 6.05 µM (active) | 
CC(C)n1cnc2c(NCCCCCCNC(=O)OC(C)(C)C)nc(NCCO)nc21 | 23.5 µM (active) | 
NC(=O)c1cccc(-c2cc(Nc3ccc(OC(F)(F)F)cc3)ncn2)c1 | 8.33 µM (active) | 
COc1cc(O)c2c(c1)C(=O)c1cc(C)cc(O)c1C2=O |  | 97.2% [at 23.2 µM] (inactive)
CCCCCCCCCCCC1=C(O)C(=O)C=C(O)C1=O | 2.96 µM (active) | 
CC(=NNC(=S)N1CCC1)c1ccccn1 |  | 4.08% (inactive)
CCOC(=O)O[C@]1(C(=O)OCCl)CC[C@@H]2[C@H]3CCC4=CC(=O)C=C[C@]4(C)[C@@H]3[C@@H](O)C[C@@]21C | 0.526 µM (active) | 
COc1cc2ncnc(-n3nc(-c4ccccn4)nc3N)c2cc1OC | 0.743 µM (active) | 
CC(C)C[C@H](CC(=O)O)C(=O)N[C@@H](Cc1c[nH]c2ccccc12)C(=O)N[C@@H](C)c1ccccc1 |  | 117% (inactive)
Cc1ccc(F)c(NC(=O)Nc2ccc(-c3cccc4[nH]nc(N)c34)cc2)c1 | 26.4 µM (active) | 
Cc1ccc(C(C)(O)c2nc3ccccc3s2)c(C)c1 (stereo not given) |  | 111% (inactive)
CNC1CCC(N(Cc2cccc(-c3ccncc3)c2)C(=O)c2sc3c(F)ccc(F)c3c2Cl)CC1 (stereo not given) | 11.8 µM (active) | 
C[C@H](NC(=O)C(=O)Nc1ccccc1C(C)(C)C)C(=O)N[C@@H](CC(=O)O)C(=O)COc1c(F)c(F)cc(F)c1F | 20.9 µM (active) | 
O=C(Nc1cccc(Br)c1)c1cccc(S(=O)(=O)N2CCCCCC2)c1 | 18.7 µM (active) | 
Nc1ncnc2c1ncn2[C@@H]1O[C@@H](CO)[C@H](O)[C@H]1O |  | 122% (inactive)
COc1ccc(-c2nc(N3CCOCC3)c3sc(CN(C)c4ncc(C(=O)NO)cn4)cc3n2)cn1 |  | 0.468% (inactive)
O=C(O)c1ccccc1C(=O)Nc1ccc(-c2ccccc2)cc1 |  | 118% (inactive)

SMILES | Potency | viability (% of control)
CO[C@H]1C=CC=C(C)C(=O)NC2=CC(=O)C(NCCN(C)C)=C(C[C@@H](C)C[C@H](OC)[C@@H](O)[C@@H](C)C=C(C)[C@@H]1OC(N)=O)C2=O | 0.059 µM (active) | 
Cc1cc(OCCCc2c(C(=O)O)n(Cc3cccnc3)c3c(-c4c(COc5ccc(N6CCN([S+](C)(=O)[O-])CC6)cc5)nn(C)c4C)cccc23)cc(C)c1Cl | 20.9 µM (active) | 
Cc1ccn(-c2ccc(-c3ncco3)cc2)c(=O)c1-c1ccc2nc(N)ncc2c1 | 9.35 µM (active) | 
O=C(O)[C@H]1O[C@H](Oc2cc3oc(-c4ccccc4)cc(=O)c3c(O)c2O)[C@H](O)[C@@H](O)[C@H]1O |  | 131% (inactive)
CC=CCC=CCCC(=O)[C@H]1O[C@@H]1C(N)=O | 18.7 µM (active) | 
C[C@]12CC[C@@H]3c4ccc(O)cc4C[C@@H](CCCCCCCCCS(=O)CCCC(F)(F)C(F)(F)F)[C@H]3[C@H]1CC[C@H]2O (stereo not given in full) |  | 124% (inactive)
Oc1ccc(C2=Cc3ccc(O)cc3OC2)cc1 | 1.48 µM (active) | 
CC1(C)CCC2=C(O1)c1ccccc1C(=O)C2=O | 5.9 µM (active) | 
CC(=O)O[C@]1(C(C)=O)CC[C@@H]2[C@@H]3C[C@H](C)C4=CC(=O)CC[C@]4(C)[C@H]3CC[C@@]21C | 18.7 µM (active) | 
O=C(Nc1cc(Cl)cc2c1[nH]c1cnccc12)c1cccnc1 | 5.9 µM (active) | 
O=c1ccn([C@@H]2O[C@H](CO)[C@H](O)[C@H]2O)c(=O)[nH]1 |  | 117% (inactive)
Cc1nnc(C(C)C)n1C1C[C@H]2CC[C@@H](C1)N2CC[C@H](NC(=O)C1CCC(F)(F)CC1)c1ccccc1 (stereo not given in full) | 18.7 µM (active) | 
Cc1c(O)cccc1C(=O)N[C@@H](CSc1ccccc1)[C@H](O)CN1C[C@H]2CCCC[C@@H]2C[C@@H]1C(=O)NC(C)(C)C | 14.8 µM (active) | 
C[C@]12CC[C@@H]3c4ccc(O)cc4CC[C@H]3[C@H]1C[C@@H](O)[C@H]2O |  | 108% (inactive)
Nc1ncnc2c1nc(Cl)n2[C@@H]1O[C@H](CO)[C@@H](O)[C@@H]1O | 7.43 µM (active) | 
COc1ccc(C2CC(c3ccccc3)=NN2c2ccc(S(N)(=O)=O)cc2)cc1 (stereo not given) | 16.6 µM (active) | 
Clc1ccc(C(c2ccc(Cl)cc2)n2cc[n+](CC(OCc3ccc(Cl)cc3Cl)c3ccc(Cl)cc3Cl)c2)cc1 (stereo not given) | 7.43 µM (active) | 
N[C@H](CSC(c1ccccc1)(c1ccccc1)c1ccccc1)C(=O)O | 11.8 µM (active) | 
Cc1ccccc1C(C(=O)NC1CCCCC1)N(C(=O)Cn1ccnc1C)c1cccc(F)c1 (stereo not given) | 18.7 µM (active) | 
O=C1C[C@@H](c2ccc(O)cc2)Oc2cc(O)cc(O)c21 |  | 85.6% (inactive)
